The campaign covered roughly 5,500 compounds. About 2,000 (36%) were called active. Roughly 18% stayed inconclusive and do not appear here. No stated cut-off is given here; in the data, active means normalized growth mostly below about 0.91 (no sharp cut-off); inconclusive means no clear call, values can overlap the other calls; inactive means mostly above about 0.92. The list shows a part of the results.
Experiment: chemical genetic growth profiling, strain panel (AID 1159580);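 further: tested at 20 µM; growth read once vehicle control cultures reached saturation at 30 °C; 1 = growth at the plate median or of vehicle wells; lower values mean less growth of the strain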
Settings: growth OD

Measured: normalized growth

C[N+](C)(C)CC(=O)[O-]
inactive: S. cerevisiae deletion strains, locus YJR075W, strain HOC1, active compounds read low 0.977 | S. cerevisiae deletion strains, locus YKL009W, strain mrt4, active compounds read low 0.972 | S. cerevisiae deletion strains, locus YKL068W, active compounds read low 0.976 | S. cerevisiae deletion strains, locus YKL085W, strain MDH1 (second series), active compounds read low 0.978 | S. cerevisiae deletion strains, locus YKL085W, strain MDH1, active compounds read low 0.978 | S. cerevisiae deletion strains, locus YKL160W, strain elf1, active compounds read low 0.995 | S. cerevisiae deletion strains, locus YKL190W, strain CNB1, active compounds read low 0.976 | S. cerevisiae deletion strains, locus YKR001C, strain vps1, active compounds read low 0.982 | S. cerevisiae deletion strains, locus YKR026C, strain gcn3, active compounds read low 1.02 | S. cerevisiae deletion strains, locus YKR091W, strain srl3, active compounds read low 0.976 | S. cerevisiae deletion strains, locus YLL001W, strain dnm1, active compounds read low 0.949 | S. cerevisiae deletion strains, locus YLL026W, active compounds read low 0.982 | S. cerevisiae deletion strains, locus YLL041C, strain sdh2, active compounds read low 0.963 | S. cerevisiae deletion strains, locus YLR027C, strain aat2, active compounds read low 0.989 | S. cerevisiae deletion strains, locus YLR039C, strain RIC1, active compounds read low 0.952 | S. cerevisiae deletion strains, locus YLR058C, strain SHM2, active compounds read low 1 | S. cerevisiae deletion strains, locus YLR102C, strain apc9, active compounds read low 0.992 | S. cerevisiae deletion strains, locus YLR113W, strain HOG1, active compounds read low 0.981 | S. cerevisiae deletion strains, locus YLR221C, strain rsa3, active compounds read low 1 | S. cerevisiae deletion strains, locus YLR258W, strain gsy2, active compounds read low 0.985 | S. cerevisiae deletion strains, locus YLR262C, strain YPT6 (second series), active compounds read low 0.948 | S. cerevisiae deletion strains, locus YLR262C, strain YPT6, active compounds read low 0.938 | S. cerevisiae deletion strains, locus YLR268W, strain sec22, active compounds read low 0.96 | S. cerevisiae deletion strains, locus YLR320W, strain mms22, active compounds read low 1.01 | S. cerevisiae deletion strains, locus YLR330W, strain CHS5, active compounds read low 0.99 | S. cerevisiae deletion strains, locus YLR342W, strain FKS1 (second series), active compounds read low 1.04 | S. cerevisiae deletion strains, locus YLR342W, strain FKS1, active compounds read low 0.988 | S. cerevisiae deletion strains, locus YLR357W, strain rsc2, active compounds read low 0.969 | S. cerevisiae deletion strains, locus YLR370C, strain arc18, active compounds read low 0.985 | S. cerevisiae deletion strains, locus YLR371W, strain rom2, active compounds read low 0.993 | S. cerevisiae deletion strains, locus YLR384C, strain iki3, active compounds read low 0.967 | S. cerevisiae deletion strains, locus YLR418C, strain cdc73, active compounds read low 0.99 | S. cerevisiae deletion strains, locus YML016C, strain PPZ1, active compounds read low 1.01 | S. cerevisiae deletion strains, locus YML032C, strain rad52, active compounds read low 0.97 | S. cerevisiae deletion strains, locus YML120C, strain ndi1, active compounds read low 0.98 | S. cerevisiae deletion strains, locus YML124C, strain tub3, active compounds read low 0.992 | S. cerevisiae deletion strains, locus YMR058W, strain fet3, active compounds read low 0.987 | S. cerevisiae deletion strains, locus YMR078C, strain ctf18, active compounds read low 0.981 | S. cerevisiae deletion strains, locus YMR125W, strain sto1, active compounds read low 0.951 | S. cerevisiae deletion strains, locus YMR129W, active compounds read low 0.975 | S. cerevisiae deletion strains, locus YMR205C, strain PFK2, active compounds read low 0.986 | S. cerevisiae deletion strains, locus YMR223W, strain ubp8, active compounds read low 1.03 | S. cerevisiae deletion strains, locus YMR231W, strain pep5, active compounds read low 0.972 | S. cerevisiae deletion strains, locus YMR263W, strain SAP30, active compounds read low 0.977 | S. cerevisiae deletion strains, locus YMR307W, strain GAS1, active compounds read low 1.04 | S. cerevisiae deletion strains, locus YNL067W, strain RPL9B, active compounds read low 0.982 | S. cerevisiae deletion strains, locus YNL071W, strain lat1, active compounds read low 0.989 | S. cerevisiae deletion strains, locus YNL128W, strain TEP1, active compounds read low 0.989 | S. cerevisiae deletion strains, locus YNL153C, strain GIM3, active compounds read low 0.985 | S. cerevisiae deletion strains, locus YNL183C, strain NPR1, active compounds read low 0.938 | S. cerevisiae deletion strains, locus YNL209W, strain ssb2, active compounds read low 0.995 | S. cerevisiae deletion strains, locus YNL233W, strain BNI4, active compounds read low 0.997 | S. cerevisiae deletion strains, locus YNL248C, strain rpa49, active compounds read low 1.01 | S. cerevisiae deletion strains, locus YNL250W, strain rad50, active compounds read low 0.991 | S. cerevisiae deletion strains, locus YNL271C, strain bni1, active compounds read low 0.992 | S. cerevisiae deletion strains, locus YNL298W, strain CLA4, active compounds read low 0.97 | S. cerevisiae deletion strains, locus YNL307C, strain MCK1, active compounds read low 0.999 | S. cerevisiae deletion strains, locus YNL322C, strain KRE1 (second series), active compounds read low 0.964 | S. cerevisiae deletion strains, locus YNL322C, strain KRE1, active compounds read low 0.99 | S. cerevisiae deletion strains, locus YNR049C, strain mso1, active compounds read low 0.974 | S. cerevisiae deletion strains, locus YNR052C, strain pop2, active compounds read low 0.984 | S. cerevisiae deletion strains, locus YOL006C, strain TOP1, active compounds read low 0.975 | S. cerevisiae deletion strains, locus YOL012C, strain htz1 0.729 | S. cerevisiae deletion strains, locus YOL147C, strain pex11, active compounds read low 1 | S. cerevisiae deletion strains, locus YOR001W, strain rrp6, active compounds read low 0.969 | S. cerevisiae deletion strains, locus YOR061W, strain CKA2, active compounds read low 1 | S. cerevisiae deletion strains, locus YOR069W, strain VPS5, active compounds read low 0.995 | S. cerevisiae deletion strains, locus YOR070C, strain gyp1, active compounds read low 0.994 | S. cerevisiae deletion strains, locus YOR080W, strain dia2, active compounds read low 0.951 | S. cerevisiae deletion strains, locus YOR083W, strain WHI5, active compounds read low 0.971 | S. cerevisiae deletion strains, locus YOR106W, strain vam3, active compounds read low 0.925 | S. cerevisiae deletion strains, locus YOR136W, strain idh2, active compounds read low 0.985 | S. cerevisiae deletion strains, locus YOR144C, strain elg1, active compounds read low 0.991 | S. cerevisiae deletion strains, locus YOR184W, strain ser1, active compounds read low 0.989 | S. cerevisiae deletion strains, locus YOR231W, strain MKK1, active compounds read low 0.986 | S. cerevisiae deletion strains, locus YOR265W, strain rbl2, active compounds read low 0.985 | S. cerevisiae deletion strains, locus YOR270C, strain vph1, active compounds read low 0.956 | S. cerevisiae deletion strains, locus YOR290C, strain snf2, active compounds read low 1 | S. cerevisiae deletion strains, locus YOR316C, strain cot1, active compounds read low 0.972 | S. cerevisiae deletion strains, locus YPL051W, strain arl3, active compounds read low 0.99 | S. cerevisiae deletion strains, locus YPL055C, strain LGE1, active compounds read low 0.944 | S. cerevisiae deletion strains, locus YPL078C, strain atp4, active compounds read low 0.954 | S. cerevisiae deletion strains, locus YPL106C, strain sse1, active compounds read low 0.982 | S. cerevisiae deletion strains, locus YPL240C, strain hsp82, active compounds read low 0.976 | S. cerevisiae deletion strains, locus YPL241C, strain CIN2, active compounds read low 0.999 | S. cerevisiae deletion strains, locus YPL256C, strain CLN2, active compounds read low 1 | S. cerevisiae deletion strains, locus YPR119W, strain clb2, active compounds read low 0.994 | S. cerevisiae deletion strains, locus YPR141C, strain kar3, active compounds read low 0.979 | S. cerevisiae deletion strains, locus YPR163C, strain tif3, active compounds read low 0.992 | S. cerevisiae deletion strains, locus YPR167C, strain met16, active compounds read low 0.986 | S. cerevisiae deletion strains, strain wtn01, active compounds read low 0.96 | S. cerevisiae strains, strain wild type, active compounds read low 0.996

From PubChem BioAssay AID1159580 (chemical genetic matrix, 2015)
